Activity calls are given as the source filed them. Unless noted, the rule behind the calls is not given here.
Assays:
[1] = A549 cell viability effects, profiling panel, calcein-AM fluorescence, 48 h, basal (AID 1162); details: higher = more signal; note: test concentration not given here
[2] = adipocyte viability effects, profiling panel, cell-based, 3T3-L1 adipocytes, calcein-AM fluorescence, 48 h, basal (AID 1163); details: 3T3-L1 adipocytes viability, higher = more signal; note: test concentration not given here
[3] = HepG2 cell viability effects, profiling panel, calcein-AM fluorescence, 48 h, basal (AID 1164); details: higher = more signal; note: test concentration not given here
[4] = MM1S cell viability effects, profiling panel, calcein-AM fluorescence, 48 h, basal (AID 1165); details: higher = more signal;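 note: viability of MM1S multiple myeloma cells under basal unstimulated conditions; test concentration not given here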
[5] = basal RPMI8226 viability, no added stimulus, profiling panel, cell-based, calcein-AM fluorescence, 48 h, PK04 Diversity Set (AID 1166); details: RPMI8226 myeloma viability, higher = more signal;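 note: cells grown under basal conditions without added stimulus; test concentration not given here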
[6] = basal HepG2 mitochondrial membrane potential changes, profiling panel, cell-based, JC-1 fluorescence, 24 h, 100 nL compound (AID 1167); details: higher = more signal; note: test concentration not given here
[7] = basal 3T3-L1 adipocyte mitochondrial potential changes, profiling panel, cell-based, JC-1 fluorescence, 3T3-L1 adipocytes, 24 h, 100 nL compound (AID 1168); details: JC-1 mitochondrial fluorescence, higher = more signal, called active from +8 up or from −8 down; note: test concentration not given here
[8] = basal RPMI8226 mitochondrial membrane potential changes, profiling panel, cell-based, JC-1 fluorescence, 24 h, 100 nL compound (AID 1169); details: RPMI8226 myeloma, JC-1 mitochondrial potential fluorescence, higher = more signal; note: test concentration not given here
[9] = basal MM1S mitochondrial membrane potential changes, profiling panel, cell-based, JC-1 fluorescence, 24 h, 100 nL compound (AID 1170); details: higher = more signal; note: test concentration not given here
[10] = A549 lung cancer cell viability effects, profiling panel, resazurin fluorescence, 24 h, PK04 Diversity Set (AID 1171); details: higher = more signal, called active from +8 up or from −8 down; note: test concentration not given here
[11] = HepG2 liver cancer cell viability effects, profiling panel, resazurin fluorescence, 24 h, PK04 Diversity Set (AID 1172); details: higher = more signal; note: test concentration not given here
[12] = basal S. cerevisiae growth modulation, no modifier, primary screen, OD600, strain BY4716, 24 h, basal condition (AID 1173); details: OD600, 24 h, higher = more signal, called active from +8 up or from −8 down
[13] = MM1S myeloma cell viability, profiling panel, resazurin fluorescence, basal, 24 h, PK04 Diversity Set (AID 1174); details: higher = more signal, called active from +8 up or from −8 down;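 note: MM1S multiple myeloma cell line; test concentration not given here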
[14] = molecular target: Dihydroorotate dehydrogenase (quinone), mitochondrial (Plasmodium falciparum (isolate 3D7)) (UniProt Q08210); test: PfDHODH enzyme inhibitors, primary screen, biochemical, C-terminal His tag, absorbance 600 nm (AID 1175); details: DCIP absorbance 600 nm, higher = more signal, called active from +8 up or from −8 down;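 note: recombinant parasite enzyme with a five histidine tag at its C terminus; test concentration not given here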
Dihydroorotate dehydrogenase (quinone), mitochondrial (Plasmodium falciparum (isolate 3D7)), sequence (Q08210 whole entry, looked up): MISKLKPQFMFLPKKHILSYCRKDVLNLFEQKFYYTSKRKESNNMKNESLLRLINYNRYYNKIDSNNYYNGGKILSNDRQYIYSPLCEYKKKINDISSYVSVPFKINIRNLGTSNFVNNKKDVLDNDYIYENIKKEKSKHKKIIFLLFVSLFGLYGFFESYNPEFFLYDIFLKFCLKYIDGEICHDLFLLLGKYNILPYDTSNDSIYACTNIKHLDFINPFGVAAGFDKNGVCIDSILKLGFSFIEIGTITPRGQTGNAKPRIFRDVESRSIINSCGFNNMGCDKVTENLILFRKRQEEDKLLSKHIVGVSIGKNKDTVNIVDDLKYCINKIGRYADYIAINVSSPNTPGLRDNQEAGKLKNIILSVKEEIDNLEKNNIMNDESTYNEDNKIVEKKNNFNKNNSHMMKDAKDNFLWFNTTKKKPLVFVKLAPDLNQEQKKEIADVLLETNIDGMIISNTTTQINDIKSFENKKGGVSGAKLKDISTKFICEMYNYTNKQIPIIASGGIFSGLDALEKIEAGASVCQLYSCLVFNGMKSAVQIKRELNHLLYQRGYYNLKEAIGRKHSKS

[15] = P. aeruginosa biofilm formation inhibitors, primary screen, strain PAO1, LB-PBS medium, absorbance 600 nm (AID 1176); note: test concentration not given here; details: P. aeruginosa PAO1 growth/biofilm, A600, 12 h; higher = more signal
[16] = S. cerevisiae RM11-1a growth modifiers, primary screen, strain RM11-1a, OD600, basal, 24 h (AID 1177); details: OD600, 24 h, higher = more signal, called active from +8 up or from −8 down;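 note: cultures grown under basal conditions with no added stressor; test concentration not given here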
[17] = E. coli acrAB mutant growth effects, primary screen, E. coli filamentation inducers, strain DRC39, OD650, 24 h (AID 1178); details: higher = more signal, called active from +8 up or from −8 down;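 note: growth measured as culture turbidity by optical density at 650 nm; test concentration not given here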
[18] = E. coli acrAB mutant growth effects, primary screen, E. coli filamentation inducers, strain DRC39, OD650, 48 h (AID 1179);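 note: screen aims at cell division blockers that make cells filament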; details: E. coli DRC39 delta-acrAB growth, higher = more signal, called active from +8 up or from −8 down
[19] = RPMI8226 myeloma cell viability, profiling panel, resazurin fluorescence, basal, 24 h, PK04 Diversity Set (AID 1180); details: higher = more signal;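 note: RPMI8826 multiple myeloma cell line at 5000 cells per well; test concentration not given here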
[20] = molecular target: E3 ubiquitin-protein ligase XIAP (Homo sapiens) (UniProt P98170); test: XIAP binders, primary screen, biophysical, small-molecule microarray, fluorescence 635 nm (AID 1181); details: small-molecule microarray binding, higher = more signal;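 note: score merges 667 nm emission and signal to noise over triplicate slides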
E3 ubiquitin-protein ligase XIAP (Homo sapiens), sequence (P98170 whole entry, looked up): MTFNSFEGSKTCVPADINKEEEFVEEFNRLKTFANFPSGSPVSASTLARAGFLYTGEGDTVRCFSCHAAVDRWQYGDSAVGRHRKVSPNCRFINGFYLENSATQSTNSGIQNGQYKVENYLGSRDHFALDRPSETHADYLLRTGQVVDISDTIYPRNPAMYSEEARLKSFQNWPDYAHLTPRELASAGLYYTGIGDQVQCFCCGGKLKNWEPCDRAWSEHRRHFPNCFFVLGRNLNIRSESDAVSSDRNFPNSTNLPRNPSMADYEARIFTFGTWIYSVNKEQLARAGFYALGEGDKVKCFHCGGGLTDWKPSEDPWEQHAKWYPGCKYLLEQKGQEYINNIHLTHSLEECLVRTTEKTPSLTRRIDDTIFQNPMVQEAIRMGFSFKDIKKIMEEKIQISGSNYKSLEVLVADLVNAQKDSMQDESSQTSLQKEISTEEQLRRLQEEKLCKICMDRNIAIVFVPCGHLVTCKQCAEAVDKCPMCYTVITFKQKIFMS

Row | SMILES | z-score [1] | z-score [2] | z-score [3] | z-score [4] | z-score [5] | z-score [6] | z-score [7] | z-score [8] | z-score [9] | z-score [10] | z-score [11] | z-score [12] | z-score [13] | composite z-score [14] | z-score [15] | z-score [16] | z-score [17] | z-score [18] | z-score [19] | composite z-score [20]
1 | COCC1C2CC[C@H]3C(OCc4ccc(F)cc4C(F)(F)F)OC[C@]4(C)[C@H]3C2=C(CN4C(=O)OC(C)(C)C)[C@H](C)C1COC (stereo not given in full) | -0.201 | -0.511 | 0.922 | -2.86 | -3.14 | 1.53 | -0.453 (inactive) | -0.507 | -1.42 | -0.546 (inactive) | -0.422 | 0.236 (inactive) | -0.481 (inactive) | -0.908 (inactive) | 0.383 (inactive) | -3.23 (inactive) | -0.93 (inactive) | 0.25 (inactive) | 0.092 | -0.122
2 | O=C1C2C=CC(C(O)c3ccc(B(O)O)cc3)N(Nc3ccc([N+](=O)[O-])cc3)C2C(=O)N1c1ccccc1 (stereo not given) | -2.05 | -0.167 | -5.4 | 0.0297 | -4.09 | -1.66 | 3.71 (inactive) | -0.213 | -1.22 | 0.0312 (inactive) | 0.0107 | -17.3 (active) | -0.307 (inactive) | -3.05 (inactive) | 0.188 (inactive) | -22.9 (active) | -1.01 (inactive) | -0.657 (inactive) | -0.423 | 0.0823
3 | Cc1ccc(S[C@]2(C(=O)NCc3ccccc3)CC(=O)N(Cc3cc(C(F)(F)F)cc(C(F)(F)F)c3)[C@@H]2c2ccc(CO)cc2)cc1 | -0.549 | 0.774 | 0.224 | -0.125 | -1.17 | -0.271 | -0.525 (inactive) | 1.13 | -0.476 | 0.7 (inactive) | -0.417 | -0.248 (inactive) | 0.133 (inactive) | 1.01 (inactive) | 0.711 (inactive) | 1.43 (inactive) | -0.244 (inactive) | -0.532 (inactive) | 0.14 | -0.228
4 | CCCC[C@@H]1C[C@H]1[C@@H](NC(=O)c1ccccc1)c1ccc(-c2ccccc2)cc1 | -1.54 | -1.15 | -3.24 | -2.55 | -4.26 | -3.59 | -0.49 (inactive) | -0.568 | -2.19 | -1.31 (inactive) | -2.26 | -0.552 (inactive) | -2.24 (inactive) | -0.297 (inactive) | 0.122 (inactive) | 0.219 (inactive) | -0.499 (inactive) | -0.293 (inactive) | -3.64 | 1.14

From PubChem BioAssay
